Measured values reported in ChEMBL document CHEMBL3988442, “University of Dundee, Small-Polar-MMV Screening Library” (2021).

The molecules below were run against T1, Proteasome subunit beta (Trypanosoma cruzi) (UniProt O96673) (assay: Trypanosoma cruzi proteasome chymotrypsin-like activity (TcProtChymo) assay.). Conditions: 9.37 µM.
T1 sequence (whole entry): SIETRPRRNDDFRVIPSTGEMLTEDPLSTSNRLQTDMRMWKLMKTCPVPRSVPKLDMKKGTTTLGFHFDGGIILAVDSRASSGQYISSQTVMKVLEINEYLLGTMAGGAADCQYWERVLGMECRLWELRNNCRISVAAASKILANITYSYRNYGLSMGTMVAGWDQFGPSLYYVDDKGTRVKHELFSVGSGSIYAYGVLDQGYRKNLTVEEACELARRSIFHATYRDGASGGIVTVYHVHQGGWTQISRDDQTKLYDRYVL
Type: functional
Set-up: scale not given: in the data most compounds retested in dose-response had high values
Molecule `COCCNC(=O)C(C)n1cc(Br)cn1` (centres undefined) has a Percent Effect of 13.1%. `Cn1nccc1C1CCN(Cc2csc(-c3ncccn3)n2)CC1` was tested, and the Percent Effect was 8.08%. Work on `Cc1ccc(NS(=O)(=O)CC2=NC(=O)n3cccc3C2=O)cc1` yielded a Percent Effect of 3.7%. In the case of `COc1ccc(C)cc1S(=O)(=O)NCC(c1cccn1C)N(C)C` (centres undefined), the Percent Effect was 12.2%. Molecule `CSc1ccc(CNC(c2ccccc2)c2nccn2C)cc1` (centres undefined) has a Percent Effect of 11.1%. In the case of `CCCNC(=O)N1CCN(Cc2cc(C)no2)CC1`, the Percent Effect was 17.5%. In the case of `CN(Cc1ccco1)Cc1ccccc1CNC(=O)c1ccncc1`, the Percent Effect was 12.8%. `CCc1c(C)sc(NC(=O)CN2CCN(CC)CC2)c1C(=O)OC` gave a Percent Effect of -2.46%. `COc1ccc(CN(Cc2cncn2C)CC2CCCO2)cc1OC` (centres undefined) was tested, and the Percent Effect was 9.52%. Work on `O=c1ccc(-c2cccs2)nn1CN1CCN(Cc2ccccc2)CC1` yielded a Percent Effect of 11.7%. Work on `COCC1Cn2nnc(-c3cnn(C)c3)c2CN1Cc1ccc(C)s1` (centres undefined) yielded a Percent Effect of -0.0845%. `CC1CCCCN1c1nc2c(c(=O)[nH]1)CCN(Cc1cccnc1)C2` (centres undefined) gave a Percent Effect of 9.36%. For `O=C(Nc1ccccc1)C1CN(CC2CC2)CC12CCOCC2` (centres undefined), the Percent Effect was 10.4%. Molecule `COCCN1C[C@H]2CC[C@@]3(N=C(C)N(CC4CC4)C3=O)[C@H]2C1` has a Percent Effect of 8.71%. `CC(C)c1cc(C(=O)N2CCN(Cc3ccsc3)CC2)n[nH]1` showed a Percent Effect of 12.1%. `CCc1c(C(=O)NC2CCS(=O)(=O)C2)cnn1-c1ccc(F)cc1` (centres undefined) was tested, and the Percent Effect was 7.29%. `CS(=O)(=O)N1CCCC12CCCN(S(=O)(=O)c1cc(F)cc(F)c1)C2` (centres undefined) was tested, and the Percent Effect was 10%. `COc1ccc(C2CCCCCN2S(=O)(=O)N(C)C)cc1` (centres undefined) showed a Percent Effect of 12.5%. With `CC(Cn1ccnc1)NC(=O)NCCNC(=O)C(C)C` (centres undefined) the Percent Effect was 15.4%. Molecule `O=C(NCCCn1cncn1)NCC(c1ccco1)N1CCCCC1` (centres undefined) has a Percent Effect of 17.2%. `CNC(=O)c1cc2c(nc1NCC(C)C)CCN(S(=O)(=O)C1CC1)CC2` gave a Percent Effect of -7.64%. Molecule `COCCN(C)CC(=O)N1C[C@H]2CC[C@@H]1CN(C(=O)c1ccncc1)C2` has a Percent Effect of 17.1%. For `Cc1nn(CC(C)C)c(N(C)C)c1CNCc1cc2ccccc2[nH]1`, the Percent Effect was 5.77%. Molecule `CN(C)Cc1ccnc(C2CCCN2Cc2ccncc2)n1` (centres undefined) has a Percent Effect of 4.21%. `O=C([C@H]1COC[C@H]2CN(Cc3ccco3)C[C@H]21)N1CCCO1` was tested, and the Percent Effect was 4.62%. With `Cc1cc(C)c(CNC(=O)C2CCCN(c3cnccn3)C2)c(=O)[nH]1` (centres undefined) the Percent Effect was 11.5%. Molecule `COCCNC(=O)C[C@@H]1COC[C@H]2CN(C(=O)c3cnccn3)C[C@@H]12` has a Percent Effect of 11.2%. `CN(C)[C@@H]1CCN(c2ncccn2)[C@H]1Cc1ccncc1` was tested, and the Percent Effect was 2.5%. Work on `CC(CNCc1ccncc1)Oc1ccccn1` (centres undefined) yielded a Percent Effect of 13.9%. `COc1ncccc1CN1Cc2nnn(C)c2C(COCC2CC2)C1` (centres undefined) was tested, and the Percent Effect was 1.92%. `Cc1noc2nc(C3CCN(Cc4ccncc4)CC3)cc(C(F)F)c12` showed a Percent Effect of -4.99%. With `CSc1ncccc1C(=O)N1C[C@H]2CC[C@@H]1CN(c1cnccn1)C2` the Percent Effect was 10.5%. `CC(C(=O)Nc1ccc(N2CCCC2)nc1)n1ccnc1` (centres undefined) was tested, and the Percent Effect was 8.65%. `Cc1ccc(Cl)cc1C(=O)N1CCC2(CC1)c1ccccc1[C@@H](N)[C@@H]2O` showed a Percent Effect of 19%. With `Cc1nc(CN2CCN(C(=O)c3ccn(C)c(=O)c3)CC2)cs1` the Percent Effect was 15.9%. `CNS(=O)(=O)c1ccc(C(=O)N2CCCC2c2ccccc2)o1` (centres undefined) gave a Percent Effect of -2.96%. Molecule `CS(=O)(=O)NCC1CCCCN1C(=O)Nc1cccnc1N1CCCC1` (centres undefined) has a Percent Effect of 8.92%. `Cc1cccc(N2CCN(CCNC(=O)C(C)n3cncn3)CC2)c1` (centres undefined) gave a Percent Effect of 15%. With `CCn1nc(CC(C)C)cc1C(=O)NCCCOC` the Percent Effect was 15.8%.
